Active and inactive are the calls of the source. How the calls were made is not given here.
What follows are compounds tested against Serine/threonine-protein kinase pim-1 (Homo sapiens) (UniProt P11309) (assay: PIM1 kinase ligand binding by thermal shift, biophysical, human, melting temperature shift (AID 393)). Conditions: Thermal shift assay, hits give high values; at 10 µM, protein 2 µM, buffer 10 mM PIPES, pH 6.5, NaCl 150 mM unless noted.
Serine/threonine-protein kinase pim-1 (Homo sapiens), sequence (P11309 whole entry, looked up): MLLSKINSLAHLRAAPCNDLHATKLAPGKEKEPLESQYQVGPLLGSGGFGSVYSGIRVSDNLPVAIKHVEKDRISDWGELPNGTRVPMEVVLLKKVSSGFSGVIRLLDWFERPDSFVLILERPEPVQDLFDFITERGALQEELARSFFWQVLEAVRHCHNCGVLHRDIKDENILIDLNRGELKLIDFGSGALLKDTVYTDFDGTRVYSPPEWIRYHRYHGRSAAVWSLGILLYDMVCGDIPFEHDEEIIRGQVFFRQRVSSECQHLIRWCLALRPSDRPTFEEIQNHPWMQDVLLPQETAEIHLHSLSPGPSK

Tm shift, active:
CC(C)[C@@H](CO)Nc1ccc2ncc(-c3cccc(O)c3)n2n1 3.61 Celsius
Nc1ccc(-c2cnc3ccc(NC4CCOCC4)nn23)cc1 4.71 Celsius
COC(=O)c1cnc2oc3ccc(O)cc3c2c1-c1ccccc1 6.2 Celsius [at 10 µM, protein 2 µM, buffer 10 mM Na Citrate, pH 6.5, NaCl 150 mM]
COCCNc1ccc2ncc(-c3cccc(C(N)=O)c3)n2n1 3.13 Celsius
